These results are taken from PubChem BioAssay (NCATS).

Records with an inconclusive call do not appear. The source made the active and inactive calls. The call rests on the fitted dose curve; in most records, active means well fitted inhibition curve with a large enough effect; inconclusive means small, poorly fitted or top-dose-only effect; inactive means flat fitted curve, though single readings scatter.
On the % scale 0 is the no-effect control and ±100 the full control effect; potency means the concentration at half of the fitted maximal effect.

The assay deals with CRL-7250. In words: Cytotoxic Profiling of Annotated Libraries Using Quantitative High-Throughput Screening (AID 1296008). Further: nearly all actives have a fitted effect of over 60% in size. As to conditions: Five cell lines viability, CellTiter-Glo ATP luminescence, 48-72 h; max response: stronger effect = lower value. The procedure, abridged:
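Cytotoxicity was measured as CellTiter-Glo ATP luminescence, read after 10 min at room temperature. Compound treatment of the cells lasted 48 or 72 hr at 37 degrees Celsius in a qHTS format.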
As for `CC#CC(=O)N1CCC[C@H]1c1nc(-c2ccc(C(=O)Nc3ccccn3)cc2)c2c(N)nccn12`, the max response is -4.15% (inactive). Same read-out and setting: the result for `C[C@@H]1O[C@@H](O[C@H]2[C@H](O[C@H]3[C@H](O[C@H]4CC[C@@]5(C)C(CC[C@]6(C)C5CC=C5[C@@H]7CC(C)(C)C[C@@H](O)[C@]7(C)CC[C@]56C)[C@@]4(C)CO)O[C@H](C(=O)O)[C@@H](O)[C@@H]3O)OC[C@H](O)[C@@H]2O)[C@H](O)[C@H](O)[C@H]1O` (stereo not given in full) reads -3.42% (inactive). For the compound `CN(C)c1nc(NC2CCC(NCCc3ccc(Br)cc3OC(F)(F)F)CC2)nc2ccccc12` (stereo not given), the Potency is 18.4 µM (active). With `C[C@H](Oc1ccc(S(C)(=O)=O)cc1C(=O)N1CCN(c2ncc(C(F)(F)F)cc2F)CC1)C(F)(F)F`, the outcome was inactive. As to `Nc1nccn2c(C3CCC(C(=O)O)CC3)nc(-c3cc4cccc(Cl)c4[nH]3)c12` (stereo not given), the Potency is 1.46 µM (active). On to `C[C@H](NC(c1cccc(C[P+](=O)O)c1)[C@H](C)O)c1ccc(Cl)c(Cl)c1` (stereo not given in full), for which the call was inactive. Regarding `C=C(C(=O)OC)C1C(O)CC2(C)C(=O)CCC(O)(CO)C2C1O` (stereo not given), the compound was called inactive.

With `Cc1[nH]nc(C(F)(F)F)c1Cc1sc2c(c1C(=O)N1C[C@](C)(O)CO1)c(=O)n(C)c(=O)n2C(C)C`, the max response was -0.426% (inactive).

With `C/C=C/c1ccc2oc(-c3ccc(O)c(OC)c3)c(C)c2c1`, the max response is -27.9% (inactive). For `CC(C)=CCC[C@](C)(O)[C@H]1CC[C@]2(C)[C@@H]1[C@H](O)CC1[C@@]3(C)CC[C@H](O)C(C)(C)[C@@H]3[C@@H](O[C@@H]3O[C@H](CO)[C@@H](O)[C@H](O)[C@H]3O[C@@H]3O[C@H](CO)[C@@H](O)[C@H](O)[C@H]3O)C[C@]12C` (stereo not given in full), the max response was -7.72% (inactive).
